Source: PubChem BioAssay (NCATS)
Results filed as inconclusive are left out. Active and inactive are the calls of the source. Unless noted, calls follow the shape of the full dose curve.

How the values were obtained:
[1] = qHTS for Inhibitors of the Functional Ribonucleoprotein Complex (vRNP) of Lassa (LASV) Arenavirus: LASV Primary Screen - GLuc reporter signal (AID 1347082; calls by dose curve; tested in HEK293 reporter line; also: nearly all actives have a fitted effect of over 60% in size; also: potency is read from the fitted curve at half-maximal effect)
[2] = qHTS for Inhibitors of the Functional Ribonucleoprotein Complex (vRNP) of Lassa (LASV) Arenavirus: Viability assay - alamar blue signal for LASV Primary Screen (AID 1347083; calls by dose curve; tested in HEK293 reporter line; also: nearly all actives have a fitted effect of over 80% in size; also: potency is read from the fitted curve at half-maximal effect)
[3] = qHTS for Inhibitors of the Functional Ribonucleoprotein Complex (vRNP) of Lymphocytic Choriomeningitis Arenaviruses (LCMV): Viability assay - alamar blue signal for LCMV Primary Screen (AID 1347085; calls by dose curve; tested in HEK293 reporter line; also: nearly all actives have a fitted effect of over 80% in size; also: potency is read from the fitted curve at half-maximal effect)
[4] = target: Nucleoprotein (Lymphocytic choriomeningitis virus (strain Armstrong)) (UniProt P09992); assay: qHTS for Inhibitors of the Functional Ribonucleoprotein Complex (vRNP) of Lymphocytic Choriomeningitis Arenaviruses (LCMV): LCMV Primary Screen - GLuc reporter signal (AID 1347086); also: nearly all actives have a fitted effect of over 70% in size; also: potency is read from the fitted curve at half-maximal effect
Chain of Nucleoprotein (Lymphocytic choriomeningitis virus (strain Armstrong)) (P09992 whole entry, looked up): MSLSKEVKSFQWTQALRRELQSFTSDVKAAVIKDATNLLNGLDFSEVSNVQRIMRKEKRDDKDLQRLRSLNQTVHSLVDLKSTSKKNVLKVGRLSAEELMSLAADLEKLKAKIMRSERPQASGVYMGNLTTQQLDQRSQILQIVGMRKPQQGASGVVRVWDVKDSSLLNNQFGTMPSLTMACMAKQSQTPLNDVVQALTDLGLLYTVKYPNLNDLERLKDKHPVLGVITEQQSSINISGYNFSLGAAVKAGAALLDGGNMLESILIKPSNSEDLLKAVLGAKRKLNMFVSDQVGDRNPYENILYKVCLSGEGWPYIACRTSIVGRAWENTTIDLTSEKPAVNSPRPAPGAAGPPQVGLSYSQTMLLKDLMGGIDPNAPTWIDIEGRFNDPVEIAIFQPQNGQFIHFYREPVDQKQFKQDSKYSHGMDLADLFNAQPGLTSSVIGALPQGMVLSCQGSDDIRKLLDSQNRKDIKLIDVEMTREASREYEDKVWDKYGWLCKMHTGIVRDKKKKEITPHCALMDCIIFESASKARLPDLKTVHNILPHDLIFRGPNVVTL

[5] = Cytotoxicity counterscreen for inhibitors of SARS-CoV-2 cell entry (AID 1645845); also: nearly all actives have a fitted effect of over 50% in size; also: potency is read from the fitted curve at half-maximal effect
How it was run: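 ATP-content luminescence (ATPLite 1step, 15 min RT) read after 48 h compound exposure of Expi293F cells stably expressing human ACE2; normalized to cells-only wells and media-only wells.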

[6] = Primary qHTS to identify inhibitors of SARS-CoV-2 cell entry (AID 1645846); conditions: activity change, negative = inhibition: at 57.1 µM (top of the series) unless noted; also: nearly all actives have a fitted effect of over 45% in size; also: potency is read from the fitted curve at half-maximal effect
How it was run: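 Using luciferase-reporting pseudoviruses carrying Wuhan-Hu-1 spike, the screen tracks entry into stably ACE2-expressing cells over 48 hr. Activity is expressed relative to spike particles versus particles lacking any fusion protein.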

[7] = Inducers of the Endoplasmic Reticulum Stress Response (ERSR) in human glioma: Validation (AID 504836; active = well fitted curve in the direction sought with a large enough effect)
How it was run: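 ERSR induction read as luciferase luminescence (Bright-Glo, 10 min at room temperature) in stably transfected human U87-MG glioma cells exposed to compounds for 16 h, using GRP78 as sensor.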

CCOc1ccccc1N=Nc1c(C)[nH]n(-c2nc(-c3ccccc3)cs2)c1=O
inactive: Potency [1] | Potency [2] | Potency [3] | Potency [4] | Potency [5] | Potency [6]

O=C(Nc1ccccc1Br)N[C@@H]1CCN(c2ccc(C(F)(F)F)cn2)C1
inactive: Potency [1] | Potency [2] | Potency [3] | Potency [4] | Potency [5]
-27.3%: activity change, negative = inhibition [6]

O=[N+]([O-])c1cn2c(n1)OC[C@@H](OCc1ccc(OC(F)(F)F)cc1)C2
inactive: Potency [1] | Potency [2] | Potency [3] | Potency [4] | Potency [5]
-9.12%: activity change, negative = inhibition [6]

CC1=C(C(=O)Nc2cc3cn[nH]c3cc2F)C(c2ccc(C(F)(F)F)cc2)CC(=O)N1 (stereo not given)
inactive: Potency [1] | Potency [2] | Potency [3] | Potency [4] | Potency [5]
-23.5%: activity change, negative = inhibition [6]

O=C(O)C1=CC(O)C(O)[C@H](O)C1 (stereo not given in full)
-8.99%: activity change, negative = inhibition [6]
inactive: Potency [1] | Potency [2] | Potency [3] | Potency [4] | Potency [5]

Cn1c(=O)c(-c2c(Cl)cccc2Cl)cc2cnc(Nc3cccc(C(=O)O)c3)nc21
inactive: Potency [1] | Potency [2] | Potency [3] | Potency [4] | Potency [5] | Potency [6]

NC(=O)[C@@H](CCC(F)(F)F)N(Cc1ccc(-c2ncon2)cc1F)S(=O)(=O)c1ccc(Cl)cc1
inactive: Potency [1] | Potency [2] | Potency [3] | Potency [4] | Potency [5]
-47.2%: activity change, negative = inhibition [6]

Clc1ccc2c(N3CCN(CCCN4CCN(c5ccnc6cc(Cl)ccc56)CC4)CC3)ccnc2c1
inactive: Potency [1] | Potency [2] | Potency [3] | Potency [4] | Potency [5]
-11.2%: activity change, negative = inhibition [6]

CCCCCCCCCCCC(CC1OC(=O)C1CCCCCC)OC(=O)C(CC(C)C)NC=O (stereo not given)
inactive: Potency [1] | Potency [2] | Potency [3] | Potency [4] | Potency [5]
0.438%: activity change, negative = inhibition [6]

CNC(=O)c1cc(COc2nnc(Nc3ccc(Cl)cc3)c3ccoc23)ccn1
-17%: activity change, negative = inhibition [6]
inactive: Potency [1] | Potency [2] | Potency [3] | Potency [4] | Potency [5]

O=C(c1ccc(C(=O)N2CCC(N3CCCC3)CC2)c(Nc2ccccc2)c1)N1CCC(N2CCCC2)CC1
inactive: Potency [1] | Potency [2] | Potency [3] | Potency [4] | Potency [5]
-24.6%: activity change, negative = inhibition [6]

c1ccc2c(Oc3nc(Nc4ccc(N5CCOCC5)cc4)c4ncn(C5CCCCC5)c4n3)cccc2c1
-17.3%: activity change, negative = inhibition [6]
inactive: Potency [1] | Potency [2] | Potency [3] | Potency [4] | Potency [5]

Cc1cnc(C(=O)O)c[n+]1[O-]
inactive: Potency [1] | Potency [2] | Potency [3] | Potency [4] | Potency [5]
-9.41%: activity change, negative = inhibition [6]

COc1ccc(-c2ccc3ncc4c(c3c2)n(-c2ccc(N3CCNCC3)c(C(F)(F)F)c2)c(=O)n4C)cn1
active: Potency [1] 2.2 nM | Potency [5] 4470 nM | Potency [6] 3160 nM
inactive: Potency [2] | Potency [3] | Potency [4]

CC(C)C[C@@H](N)[C@H](O)C(=O)N[C@H](C(=O)N[C@H](C(=O)N[C@@H](CC(=O)O)C(=O)O)C(C)C)C(C)C
-14%: activity change, negative = inhibition [6]
inactive: Potency [1] | Potency [2] | Potency [3] | Potency [4] | Potency [5]

N#CC1(c2ccc(NC(=O)c3cccnc3NCc3ccncc3)cc2)CCCC1
inactive: Potency [1] | Potency [2] | Potency [3] | Potency [4] | Potency [5] | Potency [6]

Cc1cc(N2CCOCC2)cc2[nH]c(-c3c(NC[C@@H](O)c4cccc(Cl)c4)cc[nH]c3=O)nc12
inactive: Potency [5]
-9.29%: activity change, negative = inhibition [6]
active: Potency [1] 3850 nM | Potency [2] 769 nM | Potency [3] 863 nM | Potency [4] 1530 nM

NCc1c[nH]c(=S)n1[C@H]1CCc2c(F)cc(F)cc2C1
inactive: Potency [1] | Potency [2] | Potency [3] | Potency [4] | Potency [5]
-19.7%: activity change, negative = inhibition [6]

COc1ccc(CC2=NN3C([C@@H](CCc4ccccc4)[C@@H](C)O)=NC(C)C3C(=O)N2)cc1OC (stereo not given in full)
inactive: Potency [1] | Potency [2] | Potency [3] | Potency [4] | Potency [5] | Potency [6]

C[Se]CCC(N)C(=O)O (stereo not given)
inactive: Potency [1] | Potency [2] | Potency [3] | Potency [4] | Potency [5]
-2.1% [at 114 µM]: activity change, negative = inhibition [6]

CC(C)Nc1cc(C(F)(F)F)cc2nc(NC(=O)c3cccnc3)nn12
-4.48%: activity change, negative = inhibition [6]
inactive: Potency [1] | Potency [2] | Potency [3] | Potency [4] | Potency [5]

C[C@]12CCC3c4ccc(O)cc4CCC3C1CCC2=O (stereo not given in full)
inactive: Potency [1] | Potency [2] | Potency [3] | Potency [4] | Potency [5] | Potency [6]

CCNC(=O)[C@H]1O[C@@H](n2cnc3c(N)nc(NCCc4ccc(CCC(=O)O)cc4)nc32)[C@H](O)[C@@H]1O
inactive: outcome [7] | Potency [1] | Potency [2] | Potency [3] | Potency [4] | Potency [5] | Potency [6]

C[C@H](NC(=O)Cc1cc(F)cc(F)c1)C(=O)N[C@H](C(=O)OC(C)(C)C)c1ccccc1
-33%: activity change, negative = inhibition [6]
inactive: Potency [1] | Potency [2] | Potency [3] | Potency [4] | Potency [5]
